# Screening data (PubChem)
# BAZ2B inh: qHTS Assay for Inhibitors of BAZ2B | actives 4.4% (n = 360,000) | Potency, µM (titrated, usually from 114 µM), for the others: top-dose activity change, negative = inhibition, actives largely listed as inhibitors | Bromodomain adjacent to zinc finger domain protein 2B (Homo sapiens), Q9UIF8 | AlphaScreen BAZ2B-H3K14Ac peptide displacement; further: on the % scale 0 is the no-effect control and ±100 the full control effect; nearly all actives have a fitted effect of over 60% in size
#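 Compounds, titrated to a top concentration of 110 uM, were incubated 30 min at room temperature with preformed BAZ2B/acetyl-K14 H3 peptide complex (50 nM each). Proximity signal was measured by AlphaScreen after 20 min with beads.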
# PLK1 PBD inh: qHTS for Inhibitors of PLK1-PDB (polo-like kinase 1 - polo-box domain): Primary Screen; actives 2.8% (n = 360,000); Potency, µM, inactives show max response, negative = inhibition, hits mostly inhibitors; Plk1 PBD binding of FITC phosphopeptide, fluorescence polarization; Serine/threonine-protein kinase PLK1 (Homo sapiens), P53350; AID 720504, 2013; further: series mostly up to about 57 µM; on the % scale 0 is the no-effect control and ±100 the full control effect; nearly all actives have a fitted effect of over 65% in size
# L3MBTL1 block: qHTS Assay for the Inhibitors of L3MBTL1 | actives 0.66% (n = 230,000) | Lethal(3)malignant brain tumor-like protein 1 (Homo sapiens), Q9Y468 | Potency, µM (series often up to 57.1 µM), for the others: top-dose activity, negative = inhibition, actives largely listed as inhibitors | AID 485360, 2010 | AlphaScreen L3MBTL1–H3K9me1 peptide binding; further: on the % scale 0 is the no-effect control and ±100 the full control effect; nearly all actives have a fitted effect of over 60% in size
#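 AlphaScreen assay: L3MBTL1 (50 nM final) was preincubated 30 min at room temperature with biotinylated H3(1-15)K9me1 peptide (75 nM final), then 30 min with library compounds; streptavidin donor and nickel chelate acceptor beads (10 ug/mL final) added, 30 min dark.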
# VDR inhibitor: Inhibitors of the vitamin D receptor (VDR): qHTS; Vitamin D3 receptor (Homo sapiens), P11473; VDR-SRC2-3 peptide fluorescence polarization, 2 h; Potency, µM, for inactives: max response, negative = inhibition, usual class: inhibitors; actives 0.93% (n = 400,000); further: on the % scale 0 is the no-effect control and ±100 the full control effect
# Target sequence (P11473 whole entry, looked up): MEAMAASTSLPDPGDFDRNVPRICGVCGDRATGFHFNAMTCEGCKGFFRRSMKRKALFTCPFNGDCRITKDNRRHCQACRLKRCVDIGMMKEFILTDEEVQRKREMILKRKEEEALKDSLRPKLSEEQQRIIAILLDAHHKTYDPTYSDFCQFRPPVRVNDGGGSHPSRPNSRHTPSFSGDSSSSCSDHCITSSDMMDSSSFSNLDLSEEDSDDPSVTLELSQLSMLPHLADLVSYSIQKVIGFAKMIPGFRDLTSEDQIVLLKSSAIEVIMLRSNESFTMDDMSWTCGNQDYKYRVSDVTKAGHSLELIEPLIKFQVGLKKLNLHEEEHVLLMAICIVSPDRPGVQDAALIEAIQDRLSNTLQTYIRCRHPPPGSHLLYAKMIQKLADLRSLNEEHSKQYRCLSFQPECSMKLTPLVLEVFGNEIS
#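 Compounds are added to VDR with labelled SRC2-3 coactivator peptide and held 2 h at room temperature. Inhibition of the VDR–peptide interaction is then read as a change in fluorescence polarization.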
# HP1b binding inh: HTS for Inhibitors of HP1-beta Chromodomain Interactions with Methylated Histone Tails. AlphaScreen HP1-beta / biotin-H3K9me3 peptide binding. Potency, µM (top dose mostly 114 µM), for inactives: at the top dose activity change, negative = inhibition, most hits filed as inhibitors. actives 0.56% (n = 390,000); further: nearly all actives have a fitted effect of over 70% in size
# Target sequence (P83916 whole entry, looked up): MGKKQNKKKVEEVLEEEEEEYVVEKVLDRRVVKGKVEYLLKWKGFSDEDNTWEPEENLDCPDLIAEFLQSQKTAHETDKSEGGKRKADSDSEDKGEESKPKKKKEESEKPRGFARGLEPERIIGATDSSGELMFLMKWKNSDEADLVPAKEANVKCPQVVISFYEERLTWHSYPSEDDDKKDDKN
#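 Compound inhibition of the preformed complex between 50 nM HP1-beta and 50 nM biotinylated H3K9me3 peptide was read by AlphaScreen. Buffer was PBS pH 7.4 with 0.01% Tween-20. Incubations ran 30 min at room temperature, with 10 ug/mL donor/acceptor beads.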
# JMJD2A Tudor inh: qHTS Assay for Inhibitors of JMJD2A-Tudor Domain | AlphaScreen JMJD2A-Tudor / H3K4me3 peptide binding | Potency, µM (titrated, usually from 114 µM), without a hit: at the highest dose activity change, negative = inhibition, most hits filed as inhibitors | actives 4.4% (n = 390,000) | AID 504339, 2011; further: on the % scale 0 is the no-effect control and ±100 the full control effect; nearly all actives have a fitted effect of over 50% in size
# Starred values were filed as active, the others as inactive; ? = inconclusive; · = no result shown; [ ] = dose if it differs, or a comment. This is a sample that favours compounds with a hit; in the whole collection about 6.9% have one here. The call rests on the fitted dose curve; in most records, active means well fitted curve in the direction sought with a large enough effect; inconclusive means small, poorly fitted or top-dose-only effect, or another doubt; inactive means no such curve, though single readings can be large; an effect the other way counts as inactive or inconclusive. Potency means the concentration at half of the fitted maximal effect.
SMILES,BAZ2B inh,PLK1 PBD inh,L3MBTL1 block,VDR inhibitor,HP1b binding inh,JMJD2A Tudor inh
COc1ccc(CCC(=O)Nc2c(-c3ccc(N(C)C)cc3)[nH][nH]c2=O)cc1,·,21µM*,·,·,·,·
CCc1ccc(Nc2ccc3nonc3c2[N+](=O)[O-])cc1,·,-9%,·,-7%,-4%,-15%
CC1(C)OC(=O)C2(Cc3ccc(Br)cc3N3CCCCC32)C(=O)O1 (stereo unspecified),·,·,·,-4%,5%,56µM*
COc1ccc(CC(=O)OCC(=O)NC2CCCCC2)cc1OC,·,-4%,2%,-4%,25%,-21%
CC(=O)NC(=S)Nc1sc2c(c1C(N)=O)CCC(C)C2 (stereo unspecified),-29%,-22%,-2%,15%,?,-30%
c1ccc2c(c1)Nc1cc3ccccc3cc1S2,-30%,-15%,-14%,6%,2%,-28%
COc1ccc(-c2ccc(N(C)C)cc2)cc1[C@H]1[C@H]2C=CC[C@@H](C)[C@@H]2C(=O)N1Cc1ccccc1,?,-1%,·,-4%,?,5.6µM*
CS(=O)(=O)c1ccc(Sc2nc3ccccc3s2)c([N+](=O)[O-])c1,-38%,-15%,-13%,-6%,2%,?
Cc1ccc2c(C(=O)CN3CCSCC3)c(C)[nH]c2c1,-2%,19µM*,-7%,-22%,6%,-19%[11.4 µM]
O=C(NN=Cc1ccc2c(c1)OCO2)NN=Cc1ccc2c(c1)OCO2,·,-3%,·,-2%,-2%,-13%
O=C1Nc2ccccc2SC(c2ccccc2)C1O (stereo unspecified),40µM*,?,·,-10%,-30%,56µM*
C=CCc1cccc2cc(C(=O)Nc3ccc(S(=O)(=O)Nc4nnc(CC)s4)cc3)c(=O)oc12,22µM*,21µM*,5%,-17%,28µM*,28µM*
COc1ccccc1CN1CC(C(=O)NCc2cccnc2)CC1=O (stereo unspecified),0%,-6%,-14%,25%,25%,-9%
Cc1cc(Nc2ccc(Br)cc2)nc(C)n1,-10%,·,·,3%,29%,-15%
CCC(=O)N1CCc2cc(S(=O)(=O)NCCC(=O)Nc3cccc(SC)c3)ccc21,·,·,·,3%,80%,5%
COc1ccccc1CN1CCN(C(=O)c2cccc3ccccc23)CC1,·,-2%,·,2%,?,20µM*
CN(C)c1ccc(/C=C(/C(=O)c2ccc(Cl)cc2Cl)n2cncn2)cc1,50µM*,47%,-12%,1%,-11%,?
CO/N=C\CC(=O)Nc1ccc(Cl)cc1Cl,7%,21µM*,9%,?,3%,14µM*
CCOC(=O)C1=C(Cn2cnc3ccccc32)NC(=O)NC1c1ccc(OC)cc1 (stereo unspecified),56µM*,-6%,·,-11%,3%,-18%
CCCN1C(=O)/C(=C2/C=Cc3ccccc3N2CC)SC1=S,2.8µM*,6%,?,10%,3.2µM*,5.6µM*
CN(c1ccccc1C(=O)Nc1ccc(CC#N)cc1)S(=O)(=O)c1ccccc1,1%,-3%,-7%,4%,20%,1%
COc1ccc(-c2nc3ccccc3o2)cc1NC(=O)C(C)(C)Oc1ccc(Br)cc1,-14%,·,·,-5%,17%,-2%
CCOC(=O)c1c(NC(=O)c2ccccc2)sc2c1CCc1ccccc1-2,1%,6.7µM*,72%,71µM*,24%,44%
Oc1ccc(-c2nc3ncccn3c2Nc2ccc3c(c2)OCO3)cc1,50µM*,-12%,·,-27%,-24%,?
COc1ccc(C[C@H]2CN3C(=NC[C@@H]3C(C)C)N2C[C@H](C)NC(=O)c2ccc(C)c(Br)c2)cc1,-36%,?,-8%,?,8%,-30%
SMILES,BAZ2B inh,PLK1 PBD inh,L3MBTL1 block,VDR inhibitor,HP1b binding inh,JMJD2A Tudor inh
O=c1cc(N2CCCCC2)c(-c2ccccc2)nn1Cc1c(Cl)cccc1Cl,-2%,27µM*,9%,-18%,-12%,-18%[11.4 µM]
CCC(C)Sc1ccc(-c2nc3ccc(C)cn3c2NCc2ccccc2)cc1OC (stereo unspecified),?,0%,-7%,2%,0%,?
COc1ccc(N=Nc2nc(-c3ccccc3)c(-c3ccccc3)[nH]2)cc1,8.9µM*,4%,16µM*,-6%,28µM*,8.9µM*
Cc1cccnc1NC(=O)CCC(=O)c1cccs1,-9%,-14%,-5%,-6%,27%,-18%
Nc1ncnc2c1ncn2C1CCCO1 (stereo unspecified),7%,1%,-5%,5%,52%,-1%
NC(=O)CSc1nc2scc(-c3ccco3)c2c(=O)n1-c1ccccc1,?,-21%,·,79µM*,?,45µM*
CN1c2ccccc2Sc2cc(N)ccc21,28µM*,-12%,?,-4%,?,32µM*
O=Cc1ccc(-c2nc3ccccc3s2)o1,-21%,-2%,-2%,5%,19%,-15%
CCOc1cc(-c2nnc(NC(=O)c3ccco3)o2)cc(OCC)c1OCC,10%,-10%,8%,-3%,16%,-24%
CC1CCC(NC(=O)C2CCC(CNS(=O)(=O)c3ccc4c(c3)C(C)(C)C(=O)N4C)CC2)CC1 (stereo unspecified),·,2%,·,·,·,·
C=CCNC(=O)CCCOc1cc(C)ccc1C,28%,27µM*,-7%,-25%,-15%,?
COc1cc(C)cc(C(=O)C=Cc2ccccc2)c1O,·,?,·,?,?,56µM*
CCC(C)NC(=O)C1CCC(CNS(=O)(=O)c2ccc3c(c2)CC(C)N3C(C)=O)CC1 (stereo unspecified),-1%,24µM*,·,?,3%,?
Cc1noc(C)c1-c1nc(NCc2ccccc2)c2ccccc2n1,·,·,·,35µM*,·,·
CCOc1ccc(NC(=O)c2c(C)oc3nc(C)nc(N4CCOCC4)c23)cc1,6%[57.1 µM],·,·,15%,28%,-2%
